Compound activity deposited in PubChem BioAssay by several laboratories.
In the library only some 3.6% were active in any assay of this set; here they are far more common.
Autofluor counter – compound fluorescence in toxin protease inhibitor counterscreen | compound autofluorescence counterscreen, microsphere flow cytometry; stronger effect = higher value | fluorescence intensity (no concentration beside the values) | 3.1% of 360,000 active; in the data active = fluorescence intensity above about 16000; inconclusive = no clear call, values can overlap the other calls
BoNT-F LC inh – BoNT F light chain protease inhibition; AID 588497; Multiplex microsphere protease cleavage assay, flow cytometry; inhibition, % at 10 µM; 0.22% of 360,000 active; in the data active = inhibition above about 35%, passing the limit was not always enough; inconclusive = no clear call, values can overlap the other calls; note: plate controls were buffer without enzyme for full effect and enzyme alone for no effect
BoNT-A LC inh2 – blocks Botulinum neurotoxin A light chain protease; multiplex microsphere protease substrate cleavage, flow cytometry; inhibition, % at 10 µM; 0.17% of 360,000 active; note: plate controls were buffer without enzyme for full effect and enzyme alone for no effect
Anthrax LF prot – inhibitors of Bacillus anthracis lethal factor protease | P15917 | multiplex microsphere protease cleavage assay, LF | inhibition, % at 10 µM | 0.12% of 360,000 active | AID 588501; note: plate controls were buffer without enzyme for full effect and enzyme alone for no effect
MazEF act – increases E. coli MazEF RNase cleavage of RNA; P0AE70; FAM/BHQ RNA-DNA oligo cleavage fluorescence, 5 h; activation, % at 20 µM; 0.32% of 350,000 active; in the data active = activation above about 50%
Target sequence (P0AE70 whole entry, looked up): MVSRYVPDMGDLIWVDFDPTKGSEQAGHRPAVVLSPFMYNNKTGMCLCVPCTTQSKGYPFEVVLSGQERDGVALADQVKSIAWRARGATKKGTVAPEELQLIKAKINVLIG
The depositor's hits bear a star; ? = inconclusive; . = no result shown; + = active, no number; ! = not confirmed by another sample. Cut-off read from the data, not from the text of the source, unless noted: active = inhibition above about 30%; inconclusive = no clear call, values can overlap the other calls; inactive = below that.

SMILES | Autofluor counter | BoNT-F LC inh | BoNT-A LC inh2 | Anthrax LF prot | MazEF act
COc1ccc(-n2nc(C(=O)NCC(=O)NCc3ccco3)c3ccccc3c2=O)cc1Cl | 21931* | 2 | 1 | -4 | 8
O=C1CCCCC1C(O)(C(=O)c1ccccc1)c1ccccc1 (stereo not given) | 4187 | 4 | 0 | 3 | 0
C=C1CC2C=C(NC(C)=O)CC(C1)C2 (stereo not given) | 22238* | -1 | 0 | -3 | 5
COC(=O)C1=C(NC(=O)c2cccc(OC)c2)CCS1 | 22750* | -2 | -1 | -2 | 2
COc1ccccc1NS(=O)(=O)c1cc([N+](=O)[O-])ccc1N/N=C/c1c(C)[nH]c2ccccc12 | 16725* | -62 | 5 | -28 | -6
COC(=O)C1=C(C)N(Cc2cccnc2)C(=O)C1 | 22058* | 6 | 2 | 1 | 10
Cc1cc(C)c2c(CN3CCN(C)CC3)cc(=O)oc2c1 | 16812* | -5 | -2 | -1 | 4
CCn1c(-c2cccnc2Cl)nc2cc(Cl)c(Cl)cc21 | 23561* | 0 | ? | -2 | -3
Cc1cc(C)n2nc(CC(=O)NC3CCCCCC3)nc2n1 | 19846* | -4 | -1 | -2 | 2
N#Cc1nc(COc2ccccc2Cl)oc1NCc1ccc(F)cc1 | 22901* | -8 | -6 | -6 | -19
CC(C)CC(=O)Nc1ccnn1C1CCN(C(=O)c2ccc(F)cc2Cl)CC1 | 6338 | 3 | 0 | 1 | -6
O=C(CSc1ncn[nH]1)NCCOc1ccccc1 | 3302 | -1 | 0 | 1 | 0
CCCCNC(=S)N/N=C1\C(=O)c2cccc3cccc1c23 | 20454* | 8 | 7 | 7 | 13
O=C1CC(Nc2ccc(N3CCOCC3)cc2)C(=O)N1Cc1ccccc1 (stereo not given) | 22615* | -8 | -2 | -3 | -2
C[C@H](NC(=O)[C@@H]1CCCN1C(=O)[C@@H]1CCCN1C(=O)c1ccc(Cl)cc1)c1ccccc1 | 5852 | -1 | 0 | -7 | .
Cc1c(NC(=O)CSc2nnc(C(C)Oc3ccc(Cl)cc3)n2-c2ccccc2)c(=O)n(-c2ccccc2)n1C (stereo not given) | 18398* | 15 | 11 | -12 | 0
CCCCN(CCCC)C1=Nc2ccccc2N/C1=C(/C#N)C(=O)OCC | 2940 | 34 | 65* | 40* | -4
O=c1[nH]c2cc3c(cc2cc1C(c1nnnn1CC1CCCO1)N1CCCCCC1)OCCO3 (stereo not given) | 22706* | -6 | -4 | 1 | -5
CCn1c2ccc(OC)cc2c2nc3ccccc3nc21 | . | . | . | . | 18
CC1C(=O)N(Cc2cn(CC3CCCCC3)nn2)CCS(=O)(=O)N1Cc1ccc(-c2ccccc2)cc1 (stereo not given) | 3860 | 1 | 0 | -8 | 5
O=C(N=Nc1c(O)[nH]c2ccc(Br)cc12)c1ccccc1-n1cccc1 | 24096* | -8 | -3 | -7 | 9
CN(CC(=O)Nc1ccccc1Cl)CC(=O)c1c(N)n(Cc2ccccc2)c(=O)n(C)c1=O | . | . | . | . | 67*
O=C(N/C(=C/c1ccccc1)C(=O)N1CCCCC1)c1ccco1 | 6131 | 2 | -1 | 5 | -2
COC(=O)c1ccc(OCC(=O)c2ccccc2OC)cc1 | 20757* | 5 | ? | -7 | -8
CCCCCC(=O)N1CCN(CCN=CC2=C(O)CC(c3cccs3)CC2=O)CC1 (stereo not given) | 19021*! | -2 | 0 | -3 | 3
SMILES | Autofluor counter | BoNT-F LC inh | BoNT-A LC inh2 | Anthrax LF prot | MazEF act
O=C1NC[C@H](CCCCN2C[C@H](Cc3ccc(O)cc3)N(Cc3ccccc3)C(=O)C2=O)N(CC2CCCCC2)C1=O | 4577 | -10 | -1 | -16 | .
O=[N+]([O-])c1cc(/C=N/O)ccc1SCc1ccccc1 | 22700* | -5 | ? | -6 | 6
CCOC(=O)/C(=C/C=C1\Sc2cc(C)c(C)cc2N1CC)C(C)=O | 16482* | 20 | 40* | 23 | -373
CC(C)CCOP(=O)(c1ccc(N(C)C)cc1)C(O)c1ccccn1 (stereo not given) | 16641* | 0 | 1 | 3 | 4
FC(F)(F)c1cnc(Sc2nc3nccc(-c4ccc(Cl)cc4)n3n2)c(Cl)c1 | 20640* | -2 | 0 | 0 | -2
Cc1csc(SCc2nnc(-c3ccc(Cl)cc3)o2)n1 | 3170 | 2 | 1 | -3 | -2
Cc1cccc(OCC(=O)N(Cc2ccc(C)o2)C2CCS(=O)(=O)C2)c1 (stereo not given) | ? | -12 | 0 | -5 | -10
CC(NS(=O)(=O)c1cc2c3c(c1)CCN3C(=O)CC2)c1ccccc1 (stereo not given) | 3931 | -1 | -1 | -11 | 4
Cc1cc(NC(=O)CSC2=NS(=O)(=O)c3ccccc3N2)no1 | 5488 | -8 | 0 | 4 | 6
Cc1cccn2cc(CNc3ccccc3)nc12 | 20732* | -6 | -1 | -2 | -11
C=CCOC(=O)COc1ccc2c(C)c(CC)c(=O)oc2c1 | 23645* | -3 | -1 | -1 | 4
CC(=O)Nc1nc(-c2ccc(Cl)cc2)ns1 | 2703 | -2 | 2 | 3 | 6
O=C(Nc1cccc(C(F)(F)F)c1)N1CCC(c2nc(-c3ccc(F)cc3)no2)CC1 | 20249* | -3 | 2 | -3 | 8
Cc1nn(-c2ccccc2)c(-c2ccccc2[N+](=O)[O-])c1CC#N | 6131 | -7 | 0 | -2 | .
COc1ccc(-c2ccnc3nc(-n4cccc4)nn23)cc1 | 20861* | -3 | -3 | -2 | -52
COc1cc(C(=O)N2CCN(C3=NS(=O)(=O)c4ccccc43)CC2)cc(OC)c1OC | 3557 | 0 | 0 | 1 | 2
CS(=O)(=O)N(CC(=O)Nc1c(F)cccc1F)Cc1ccccc1 | 4272 | 20 | 3 | 9 | 10
CC12CCC(=O)N1C(C(=O)NNC(=O)COc1ccc(Br)cc1)CS2 (stereo not given) | ? | 10 | 6 | 1 | 6
COc1cc(CN2CCN(S(=O)(=O)c3ccccc3)CC2)cc(OC)c1OC | 3506 | ? | 1 | -9 | 9
COc1ccc(S(=O)(=O)N2CCOC23CCN(S(=O)(=O)c2ccc(C)cc2)CC3)cc1 | 4790 | 8 | 0 | -3 | 1
Cc1ccc(-c2nnn(CC(=O)N(c3ccccc3F)C(CC(C)C)C(=O)NCC3CCCO3)n2)cc1 (stereo not given) | 16688* | -3 | -1 | -4 | -4
COc1ccc(CN2C(=O)CC(=O)NC2=O)cc1 | 21705* | 1 | ? | -3 | -3
OCCNc1nc(C2CC2)nc2c1nnn2Cc1ccccc1Cl | 23293* | -2 | ? | 0 | 2
COc1ccccc1C(=O)CN1C(=O)NC2(CCCCCC2)C1=O | 3994 | -1 | 0 | 4 | 2
COC(=O)CC1(c2ccccc2)C(=O)c2ccccc2C1=O | 16568* | -2 | ? | 0 | 8
CCCNCCC(c1ccco1)c1ccccc1OC (stereo not given) | 16663* | -6 | -2 | -8 | 4
CCS(=O)(=O)NCc1ccc2c(c1)cc(C)n2C | 4442 | -116 | 10 | -72 | 19
O=C(COc1ccc2c3c(c(=O)oc2c1)CCC3)Nc1ccccn1 | 4055 | -1 | 0 | 0 | -7
COc1ccc(CCNC(=O)CCN2C(=O)[C@@H]3Cc4ccccc4CN3C2=O)cc1OC | 5197 | 3 | 1 | 0 | 7
